{"source": "PubChem BioAssay AID493231", "about": "(Broad Institute, 2011)", "note": "Potency and affinity values are given separately. Activity calls are given as the source filed them. A call without a number means that no potency is given here. The rule behind the calls is not given here."}
{"biological_target": "Acyl-homoserine lactone acylase PvdQ (Pseudomonas aeruginosa (strain ATCC 15692 / DSM 22644 / CIP 104116 / JCM 14847 / LMG 12228 / 1C / PRS 101 / PAO1)) (UniProt Q9I194)", "sequence (Q9I194 whole entry, looked up)": "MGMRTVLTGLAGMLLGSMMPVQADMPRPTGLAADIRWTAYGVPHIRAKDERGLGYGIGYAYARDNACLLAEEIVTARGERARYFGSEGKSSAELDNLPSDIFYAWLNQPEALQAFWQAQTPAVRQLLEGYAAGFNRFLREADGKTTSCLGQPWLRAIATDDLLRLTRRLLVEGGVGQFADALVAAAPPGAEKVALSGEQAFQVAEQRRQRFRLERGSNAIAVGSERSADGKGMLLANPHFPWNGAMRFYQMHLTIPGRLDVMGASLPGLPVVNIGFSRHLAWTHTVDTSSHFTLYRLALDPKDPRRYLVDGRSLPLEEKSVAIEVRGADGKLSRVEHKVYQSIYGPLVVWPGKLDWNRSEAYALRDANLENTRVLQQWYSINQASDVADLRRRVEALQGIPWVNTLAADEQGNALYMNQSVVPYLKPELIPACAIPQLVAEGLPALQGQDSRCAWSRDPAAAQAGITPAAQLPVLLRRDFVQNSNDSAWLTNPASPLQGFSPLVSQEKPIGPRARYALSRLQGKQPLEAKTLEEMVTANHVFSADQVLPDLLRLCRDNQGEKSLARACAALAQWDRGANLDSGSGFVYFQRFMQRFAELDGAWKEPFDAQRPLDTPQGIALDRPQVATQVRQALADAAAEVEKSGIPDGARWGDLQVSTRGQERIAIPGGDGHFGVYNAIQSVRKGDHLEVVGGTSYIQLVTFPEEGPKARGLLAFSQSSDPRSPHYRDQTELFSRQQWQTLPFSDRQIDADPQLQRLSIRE", "experiment": "PvdQ acylase enzyme activity blockers – biochemical, fluorescence, plate reader and imaging, cherry-picks, dose response (AID 493231);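 note: more negative values mean stronger inhibition of the acylase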", "conditions": "purified PvdQ acylase, fluorogenic substrate; series mostly up to 10 µM"}
{"smiles": "O=[N+]([O-])c1ccc2c(c1)Cc1cc(O)ccc1-2", "outcome": "inactive"}
{"smiles": "Cc1cc(N(CCCl)CCCl)ccc1C=NNC(=O)c1cccnc1", "outcome": "inactive"}
{"smiles": "CC1(C)CC2(CCO1)NCCN1C(=O)CSC12", "note": "(stereo not drawn)", "outcome": "inactive"}
